# Test results reported in article PMC11062922 (Nature Chemical Biology, 2023).
# Where two headings read alike, the source gives them in different places.
# Tests used:
# [1] = test system: MARK4; conditions: read-out: apparent Kd, n = 1
# [2] = test system: NTRK1; conditions: read-out: apparent Kd, n = 1
# [3] = compound concentrations:100 nM and 1000 nM (sheet 'Lestaurtinib' of Supplementary Table 1),run:Lestaurtinib_02724_R3,Plate:MR021
# [4] = compound concentrations:100 nM and 1000 nM (sheet 'Lestaurtinib' of Supplementary Table 1),run:Lestaurtinib_02741_R2,Plate:MR023
# [5] = compound concentrations:100 nM and 1000 nM (sheet 'Lestaurtinib' of Supplementary Table 1),run:Lestaurtinib_02741_R3,Plate:MR023
# [6] = compound concentrations:100 nM and 1000 nM (sheet 'Lestaurtinib' of Supplementary Table 1),run:Lestaurtinib_02748_R1,Plate:MR024
substance,measurement,setting,value
Lestaurtinib,potency estimated from few doses,[1]; [3],113 nM
same,potency estimated from few doses,[1]; [4],144 nM
same,potency estimated from few doses,[1]; [5],82.4 nM
same,potency estimated from few doses,[1]; [6],151 nM
same,potency estimated from few doses,"[1]; compound concentrations:100 nM and 1000 nM (sheet 'Lestaurtinib' of Supplementary Table 1),run:Lestaurtinib_02748_R2,Plate:MR024",97.8 nM
same,potency estimated from few doses,"[1]; compound concentrations:100 nM and 1000 nM (sheet 'Lestaurtinib' of Supplementary Table 1),run:Lestaurtinib_02748_R3,Plate:MR024",98.7 nM
same,potency estimated from few doses,"[1]; compound concentrations:100 nM and 1000 nM (sheet 'Lestaurtinib' of Supplementary Table 1),run:Lestaurtinib_02752_R1,Plate:MR025",84.2 nM
same,potency estimated from few doses,"[1]; compound concentrations:100 nM and 1000 nM (sheet 'Lestaurtinib' of Supplementary Table 1),run:Lestaurtinib_02752_R3,Plate:MR025",113 nM
same,potency estimated from few doses,"[1]; compound concentrations:100 nM and 1000 nM (sheet 'Lestaurtinib' of Supplementary Table 1),run:Lestaurtinib_02765_R1,Plate:MR026",86.1 nM
same,potency estimated from few doses,"[1]; compound concentrations:100 nM and 1000 nM (sheet 'Lestaurtinib' of Supplementary Table 1),run:Lestaurtinib_02765_R3,Plate:MR026",95.3 nM
same,potency estimated from few doses,"[1]; compound concentrations:100 nM and 1000 nM (sheet 'Lestaurtinib' of Supplementary Table 1),run:Lestaurtinib_02766_R1,Plate:MR027",154 nM
same,potency estimated from few doses,"[1]; compound concentrations:100 nM and 1000 nM (sheet 'Lestaurtinib' of Supplementary Table 1),run:Lestaurtinib_02766_R2,Plate:MR027",63.6 nM
same,potency estimated from few doses,"[1]; compound concentrations:100 nM and 1000 nM (sheet 'Lestaurtinib' of Supplementary Table 1),run:Lestaurtinib_02766_R3,Plate:MR027",76.7 nM
same,potency estimated from few doses,"[1]; compound concentrations:100 nM and 1000 nM (sheet 'Lestaurtinib' of Supplementary Table 1),run:Lestaurtinib_02768_R1,Plate:MR028",92.1 nM
same,potency estimated from few doses,"[1]; compound concentrations:100 nM and 1000 nM (sheet 'Lestaurtinib' of Supplementary Table 1),run:Lestaurtinib_02768_R3,Plate:MR028",80.6 nM
same,potency estimated from few doses,"[1]; compound concentrations:100 nM and 1000 nM (sheet 'Lestaurtinib' of Supplementary Table 1),run:Lestaurtinib_02795_R1,Plate:MR022",115 nM
same,potency estimated from few doses,"[1]; compound concentrations:100 nM and 1000 nM (sheet 'Lestaurtinib' of Supplementary Table 1),run:Lestaurtinib_02795_R2,Plate:MR022",157 nM
same,potency estimated from few doses,"[1]; compound concentrations:100 nM and 1000 nM (sheet 'Lestaurtinib' of Supplementary Table 1),run:Lestaurtinib_02802_R2,Plate:MR029",86 nM
same,potency estimated from few doses,"[1]; compound concentrations:100 nM and 1000 nM (sheet 'Lestaurtinib' of Supplementary Table 1),run:Lestaurtinib_02802_R3,Plate:MR029",77.8 nM
same,potency estimated from few doses,"[1]; compound concentrations:100 nM and 1000 nM (sheet 'Lestaurtinib' of Supplementary Table 1),run:Lestaurtinib_02896_R2,Plate:MR030",141 nM
same,potency estimated from few doses,"[1]; compound concentrations:100 nM and 1000 nM (sheet 'Lestaurtinib' of Supplementary Table 1),run:Lestaurtinib_02896_R3,Plate:MR030",87.4 nM
same,potency estimated from few doses,"[1]; compound concentrations:100 nM and 1000 nM (sheet 'Lestaurtinib' of Supplementary Table 1),run:Lestaurtinib_03172_R1,Plate:MR031",86.8 nM
same,potency estimated from few doses,"[1]; compound concentrations:100 nM and 1000 nM (sheet 'Lestaurtinib' of Supplementary Table 1),run:Lestaurtinib_03172_R2,Plate:MR031",297 nM
same,potency estimated from few doses,"[1]; compound concentrations:100 nM and 1000 nM (sheet 'Lestaurtinib' of Supplementary Table 1),run:Lestaurtinib_03252_R1,Plate:MR032",41.6 nM
same,potency estimated from few doses,"[1]; compound concentrations:100 nM and 1000 nM (sheet 'Lestaurtinib' of Supplementary Table 1),run:Lestaurtinib_03252_R2,Plate:MR032",59.5 nM
same,potency estimated from few doses,"[1]; compound concentrations:100 nM and 1000 nM (sheet 'Lestaurtinib' of Supplementary Table 1),run:Lestaurtinib_03260_R1,Plate:MR033",469 nM
same,potency estimated from few doses,"[1]; compound concentrations:100 nM and 1000 nM (sheet 'Lestaurtinib' of Supplementary Table 1),run:Lestaurtinib_03260_R2,Plate:MR033",609 nM
same,potency estimated from few doses,"[1]; compound concentrations:100 nM and 1000 nM (sheet 'Lestaurtinib' of Supplementary Table 1),run:Lestaurtinib_03260_R3,Plate:MR033",165 nM
same,potency estimated from few doses,"[2]; compound concentrations:100 nM and 1000 nM (sheet 'Lestaurtinib' of Supplementary Table 1),run:Lestaurtinib_02339_R2,Plate:MR001",1580 nM
same,potency estimated from few doses,"[2]; compound concentrations:100 nM and 1000 nM (sheet 'Lestaurtinib' of Supplementary Table 1),run:Lestaurtinib_02339_R3,Plate:MR001",1910 nM
same,potency estimated from few doses,"[2]; compound concentrations:100 nM and 1000 nM (sheet 'Lestaurtinib' of Supplementary Table 1),run:Lestaurtinib_02364_R1,Plate:MR002",893 nM
same,potency estimated from few doses,"[2]; compound concentrations:100 nM and 1000 nM (sheet 'Lestaurtinib' of Supplementary Table 1),run:Lestaurtinib_02364_R2,Plate:MR002",971 nM
same,potency estimated from few doses,"[2]; compound concentrations:100 nM and 1000 nM (sheet 'Lestaurtinib' of Supplementary Table 1),run:Lestaurtinib_02364_R3,Plate:MR002",789 nM
same,potency estimated from few doses,"[2]; compound concentrations:100 nM and 1000 nM (sheet 'Lestaurtinib' of Supplementary Table 1),run:Lestaurtinib_02381_R1,Plate:MR004",763 nM
same,potency estimated from few doses,"[2]; compound concentrations:100 nM and 1000 nM (sheet 'Lestaurtinib' of Supplementary Table 1),run:Lestaurtinib_02381_R2,Plate:MR004",626 nM
same,potency estimated from few doses,"[2]; compound concentrations:100 nM and 1000 nM (sheet 'Lestaurtinib' of Supplementary Table 1),run:Lestaurtinib_02381_R3,Plate:MR004",1330 nM
same,potency estimated from few doses,"[2]; compound concentrations:100 nM and 1000 nM (sheet 'Lestaurtinib' of Supplementary Table 1),run:Lestaurtinib_02407_R1,Plate:MR005",1580 nM
same,potency estimated from few doses,"[2]; compound concentrations:100 nM and 1000 nM (sheet 'Lestaurtinib' of Supplementary Table 1),run:Lestaurtinib_02422_R1,Plate:MR006",1590 nM
same,potency estimated from few doses,"[2]; compound concentrations:100 nM and 1000 nM (sheet 'Lestaurtinib' of Supplementary Table 1),run:Lestaurtinib_02422_R2,Plate:MR006",1420 nM
same,potency estimated from few doses,"[2]; compound concentrations:100 nM and 1000 nM (sheet 'Lestaurtinib' of Supplementary Table 1),run:Lestaurtinib_02437_R2,Plate:MR007",1490 nM
same,potency estimated from few doses,"[2]; compound concentrations:100 nM and 1000 nM (sheet 'Lestaurtinib' of Supplementary Table 1),run:Lestaurtinib_02437_R3,Plate:MR007",113 nM
same,potency estimated from few doses,"[2]; compound concentrations:100 nM and 1000 nM (sheet 'Lestaurtinib' of Supplementary Table 1),run:Lestaurtinib_02438_R1,Plate:MR008",1000 nM
same,potency estimated from few doses,"[2]; compound concentrations:100 nM and 1000 nM (sheet 'Lestaurtinib' of Supplementary Table 1),run:Lestaurtinib_02438_R2,Plate:MR008",1530 nM
same,potency estimated from few doses,"[2]; compound concentrations:100 nM and 1000 nM (sheet 'Lestaurtinib' of Supplementary Table 1),run:Lestaurtinib_02443_R1,Plate:MR009",796 nM
same,potency estimated from few doses,"[2]; compound concentrations:100 nM and 1000 nM (sheet 'Lestaurtinib' of Supplementary Table 1),run:Lestaurtinib_02473_R1,Plate:MR010",695 nM
same,potency estimated from few doses,"[2]; compound concentrations:100 nM and 1000 nM (sheet 'Lestaurtinib' of Supplementary Table 1),run:Lestaurtinib_02473_R2,Plate:MR010",826 nM
same,potency estimated from few doses,"[2]; compound concentrations:100 nM and 1000 nM (sheet 'Lestaurtinib' of Supplementary Table 1),run:Lestaurtinib_02482_R2,Plate:MR011",894 nM
same,potency estimated from few doses,"[2]; compound concentrations:100 nM and 1000 nM (sheet 'Lestaurtinib' of Supplementary Table 1),run:Lestaurtinib_02482_R3,Plate:MR011",649 nM
same,potency estimated from few doses,"[2]; compound concentrations:100 nM and 1000 nM (sheet 'Lestaurtinib' of Supplementary Table 1),run:Lestaurtinib_02487_R2,Plate:MR012",1150 nM
same,potency estimated from few doses,"[2]; compound concentrations:100 nM and 1000 nM (sheet 'Lestaurtinib' of Supplementary Table 1),run:Lestaurtinib_02487_R3,Plate:MR012",921 nM
same,potency estimated from few doses,"[2]; compound concentrations:100 nM and 1000 nM (sheet 'Lestaurtinib' of Supplementary Table 1),run:Lestaurtinib_02496_R1,Plate:MR013",946 nM
same,potency estimated from few doses,"[2]; compound concentrations:100 nM and 1000 nM (sheet 'Lestaurtinib' of Supplementary Table 1),run:Lestaurtinib_02496_R2,Plate:MR013",1400 nM
same,potency estimated from few doses,"[2]; compound concentrations:100 nM and 1000 nM (sheet 'Lestaurtinib' of Supplementary Table 1),run:Lestaurtinib_02496_R3,Plate:MR013",828 nM
same,potency estimated from few doses,"[2]; compound concentrations:100 nM and 1000 nM (sheet 'Lestaurtinib' of Supplementary Table 1),run:Lestaurtinib_02566_R2,Plate:MR014",898 nM
same,potency estimated from few doses,"[2]; compound concentrations:100 nM and 1000 nM (sheet 'Lestaurtinib' of Supplementary Table 1),run:Lestaurtinib_02572_R1,Plate:MR015",810 nM
same,potency estimated from few doses,"[2]; compound concentrations:100 nM and 1000 nM (sheet 'Lestaurtinib' of Supplementary Table 1),run:Lestaurtinib_02572_R3,Plate:MR015",974 nM
same,potency estimated from few doses,"[2]; compound concentrations:100 nM and 1000 nM (sheet 'Lestaurtinib' of Supplementary Table 1),run:Lestaurtinib_02577_R2,Plate:MR016",1300 nM
same,potency estimated from few doses,"[2]; compound concentrations:100 nM and 1000 nM (sheet 'Lestaurtinib' of Supplementary Table 1),run:Lestaurtinib_02584_R2,Plate:MR017",1000 nM
same,potency estimated from few doses,"[2]; compound concentrations:100 nM and 1000 nM (sheet 'Lestaurtinib' of Supplementary Table 1),run:Lestaurtinib_02601_R1,Plate:MR018",1580 nM
same,potency estimated from few doses,"[2]; compound concentrations:100 nM and 1000 nM (sheet 'Lestaurtinib' of Supplementary Table 1),run:Lestaurtinib_02601_R2,Plate:MR018",673 nM
same,potency estimated from few doses,"[2]; compound concentrations:100 nM and 1000 nM (sheet 'Lestaurtinib' of Supplementary Table 1),run:Lestaurtinib_02601_R3,Plate:MR018",924 nM
same,potency estimated from few doses,"[2]; compound concentrations:100 nM and 1000 nM (sheet 'Lestaurtinib' of Supplementary Table 1),run:Lestaurtinib_02606_R2,Plate:MR019",1210 nM
same,potency estimated from few doses,"[2]; compound concentrations:100 nM and 1000 nM (sheet 'Lestaurtinib' of Supplementary Table 1),run:Lestaurtinib_02606_R3,Plate:MR019",1600 nM
same,potency estimated from few doses,"[2]; compound concentrations:100 nM and 1000 nM (sheet 'Lestaurtinib' of Supplementary Table 1),run:Lestaurtinib_02624_R1,Plate:MR020",1300 nM
same,potency estimated from few doses,"[2]; compound concentrations:100 nM and 1000 nM (sheet 'Lestaurtinib' of Supplementary Table 1),run:Lestaurtinib_02624_R2,Plate:MR020",614 nM
same,potency estimated from few doses,"[2]; compound concentrations:100 nM and 1000 nM (sheet 'Lestaurtinib' of Supplementary Table 1),run:Lestaurtinib_02624_R3,Plate:MR020",873 nM
same,potency estimated from few doses,"[2]; compound concentrations:100 nM and 1000 nM (sheet 'Lestaurtinib' of Supplementary Table 1),run:Lestaurtinib_02724_R2,Plate:MR021",691 nM
same,potency estimated from few doses,[2]; [3],628 nM
same,potency estimated from few doses,"[2]; compound concentrations:100 nM and 1000 nM (sheet 'Lestaurtinib' of Supplementary Table 1),run:Lestaurtinib_02741_R1,Plate:MR023",772 nM
same,potency estimated from few doses,[2]; [4],783 nM
same,potency estimated from few doses,[2]; [5],1330 nM
same,potency estimated from few doses,[2]; [6],922 nM
